# Source: PubChem (several laboratories)
# Rows were chosen to be rich in hits. Some 4.6% of all compounds tested hit in one or more screens of this group.
# FAS-TE inh = blocks the thioesterase domain of human fatty acid synthase; P49327; recombinant FAS-TE, OMFH fluorogenic substrate, fluorescence endpoint; inhibition, % at 15 µM; hit rate 0.67% among 360,000;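 active = compounds whose normalised, plate-corrected inhibition of enzyme fluorescence in the single-dose primary screen is 50% or more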;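 also: 0% = DMSO with enzyme and 100% = substrate without enzyme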
# ADAM17 inh = inhibitors of human ADAM17 | hit rate 0.83% among 370,000 | AID 720648 | recombinant ADAM17, EDANS/DABCYL FRET peptide cleavage | inhibition, % at 6.95 µM;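 active = inhibition above the mean of compounds lying between control limits plus 3 SD, set per campaign, cut at about 8.5% in these data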;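 also: 0% = DMSO-only wells as the low control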
# Target sequence (P78536 215-824 limits assumed): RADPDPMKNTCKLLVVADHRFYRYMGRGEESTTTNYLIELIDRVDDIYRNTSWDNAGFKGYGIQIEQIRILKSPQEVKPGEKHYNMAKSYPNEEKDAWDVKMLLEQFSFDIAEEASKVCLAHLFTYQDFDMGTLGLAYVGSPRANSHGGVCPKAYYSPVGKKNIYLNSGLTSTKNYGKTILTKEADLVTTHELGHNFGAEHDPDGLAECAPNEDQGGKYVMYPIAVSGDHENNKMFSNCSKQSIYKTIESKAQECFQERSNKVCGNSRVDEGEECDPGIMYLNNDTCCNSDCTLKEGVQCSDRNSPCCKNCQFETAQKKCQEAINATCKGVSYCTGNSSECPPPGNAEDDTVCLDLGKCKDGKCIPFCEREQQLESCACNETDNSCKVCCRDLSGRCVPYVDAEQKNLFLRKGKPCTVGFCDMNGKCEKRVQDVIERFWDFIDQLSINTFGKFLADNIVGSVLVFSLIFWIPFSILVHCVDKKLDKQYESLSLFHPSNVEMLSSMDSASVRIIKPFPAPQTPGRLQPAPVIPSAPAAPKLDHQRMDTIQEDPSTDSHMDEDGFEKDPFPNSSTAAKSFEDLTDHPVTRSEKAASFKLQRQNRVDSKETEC
# ADAM10 inh = inhibitors of human ADAM10; O14672; recombinant ADAM10, EDANS/DABCYL FRET peptide cleavage, 3 h; inhibition, % at 7 µM; hit rate 0.62% among 370,000; AID 720582;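 active = inhibition above a per-campaign cutoff equal to the mean of compounds falling between control-based bounds plus 3 SD, cut at about 20% in these data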;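 also: 0% = DMSO wells while the 100% control is not disclosed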
# KLK7 zymogen act = proKLK7 (human) activation, primary screen | hit rate 0.9% among 370,000 | activation, % at 7 µM | purified proKLK7, EDANS-DABCYL substrate fluorescence; 100% is mature enzyme control, 0% vehicle | AID 652039;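 active = activation above the mean of all tested compounds plus 3 SD, computed per campaign excluding outliers beyond control limits, cut at about 13% in these data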
# GRIN3A LBD mod = modulates the human NR3A ligand-binding domain | hit rate 2.5% among 340,000 | Tm shift relative to glycine control, % at 25 µM | NR3A LBD differential scanning fluorimetry, Tm shift; 0% = protein alone, 100% = glycine-bound protein;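 active = melting temperature shift of at least 10% of the positive control shift, at one fixed dose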
# * = called active by the depositor; · = no result given.
SMILES,FAS-TE inh,ADAM17 inh,ADAM10 inh,KLK7 zymogen act,GRIN3A LBD mod
Cc1ccc(NC(=O)c2cc(NC(=O)c3ccccc3C(=O)O)ccc2N2CCCCC2)cc1,10.1,-0.5,-5.3,-1.0,-2.7
COc1ccccc1C=NNC(=O)CSc1nc2ccccc2n1Cc1ccc(Cl)cc1,·,7.2,12.7,-0.9,·
CN(C)S(=O)(=O)c1ccc(NC(=O)c2ccc3ncsc3c2)cc1,·,·,·,·,16.8*
Oc1ccccc1C=NNC(=S)Nc1ccc(F)cc1,9.1,-7.2,-43.8,-39.0,14.3*
CN(C)S(=O)(=O)c1ccc2nnn(OCC(=O)NC34CC5CC(CC(C5)C3)C4)c2c1,4.4,0.2,-0.5,0.1,11.5*
O=C(NCCc1c[nH]c2ccccc12)c1ccc2c(c1)ncn2C1CCCCC1,·,2.7,-0.9,0.1,·
COC(=O)[C@H](Cc1ccccc1)N(Cc1cn(Cc2ccccc2)nn1)S(=O)(=O)c1ccccc1Br,·,5.9,11.1,-0.2,·
CCNC(=O)NC(=O)CSc1cccc(C(F)(F)F)c1,-1.4,3.3,0.8,0.1,0.4
C#CCNC(=O)C[C@H]1C[C@@]2(C(=O)OC)C(=C[C@H](C3CCCC3)O[C@@H]2C)N(Cc2ccccc2)C1=O,·,-1.6,-1.2,0.6,·
O=c1c(O)c(-c2ccc(O)c(O)c2)oc2cc(O)cc(O)c12,22.0,-2.8,5.8,-3.5,22.0*
O=C(c1cnn2c(C(F)(F)F)cc(-c3ccco3)nc12)N1CCCCCC1,8.2,-24.9,-64.3,0.0,11.0*
CCCN(CCC)Cc1c(C(=O)N/N=C/c2cccs2)nnn1-c1nonc1N,8.1,4.0,5.3,0.4,-13.2
COC(=O)C1=C(C)N(Cc2ccc(C(F)(F)F)cc2)C(=NCc2cc(OC)c(OC)c(OC)c2)NC1c1cccc(Cl)c1 (centres undefined),·,-1.7,-3.6,-0.2,·
O=C(Nc1ccc(-c2nnc3n2CCCCC3)cc1)c1cc2ccccc2o1,1.2,-3.9,-2.0,0.2,-2.8
CC(COc1ccc(C#N)cc1F)CN1CCC(C(O)(c2ccccc2)c2ccccc2)CC1 (centres undefined),·,-0.6,-0.9,0.0,·
Cc1nc2ccccc2cc1C(=O)N/N=C/c1ccco1,-4.1,-2.6,-11.6,0.3,5.4
COc1cc(OC)c(C(=O)NNC(=O)CN(C)S(=O)(=O)c2ccc(Cl)cc2)cc1OC,-5.6,-3.1,-5.3,-0.2,34.7*
Cc1ccc(C(=O)Nc2ccc3ncccc3c2)cc1,-0.5,-1.8,-5.6,-0.8,-2.0
O=C(Cn1nc(-c2ccccc2)ccc1=O)NCCc1ccc(F)cc1,·,0.2,-2.0,-0.3,·
Cc1ccc(-c2nn(-c3ccccc3)cc2/C=N/NS(=O)(=O)c2ccccc2)cc1,25.0,7.5,11.6,0.1,23.7*
COC(=O)[C@]12C[C@H](CC(=O)NCCC(C)C)C(=O)N(Cc3ccccc3)C1=C[C@H](C(C)(C)C)O[C@@H]2C,·,0.1,9.3,-0.1,·
O=C(C(=O)N1CCN(C(=O)C2CCC2)CC1)c1cccc(C(F)(F)F)c1,·,-0.2,1.4,-0.1,·
O=C(CNC(=O)c1ccccc1F)OC(C(=O)Nc1cc(C(F)(F)F)ccc1Cl)c1ccccc1 (centres undefined),27.4,3.0,8.3,-0.4,-3.7
O=c1cc(-c2ccc(O)c(-c3c(O)cc(O)c4c(=O)cc(-c5ccc(O)cc5)oc34)c2)oc2cc(O)cc(O)c12,28.9,6.2,14.3,0.1,18.1*
O=C(O)C(Cc1ccccc1)N1C(=O)/C(=C/c2ccccc2)SC1=S (centres undefined),16.8,1.2,-5.1,0.1,11.5*
SMILES,FAS-TE inh,ADAM17 inh,ADAM10 inh,KLK7 zymogen act,GRIN3A LBD mod
COc1ccc(C=NNC(=O)Cc2cc(=O)[nH][nH]2)c(OC)c1,·,-3.8,-3.3,0.1,·
O=C(Nc1cc(S(=O)(=O)N2CCCCC2)ccc1O)c1ccccc1NS(=O)(=O)c1ccc(F)cc1,7.6,-13.9,-22.9,0.5,21.0*
COc1ccc(N2C(=O)C3C4C=CC(c5ccccc5)(C3C2=O)C2C(=O)N(c3ccc(OC)cc3)C(=O)C42)cc1 (centres undefined),-2.5,-1.1,3.6,0.5,12.1*
COC(=O)[C@]12C[C@H](CC(=O)NCC3CCCCC3)C(=O)N(CCc3ccc(OC)c(OC)c3)C1=C[C@H](C1CCCC1)O[C@@H]2C,·,6.6,13.4,0.8,·
Cc1nn(C)cc1C(=O)Nc1cc(Oc2ccc(Cl)cc2)cc([N+](=O)[O-])c1,3.8,·,·,·,17.3*
CCCCNC(=O)CSc1nc2ccccc2n1S(=O)(=O)c1ccc(Br)cc1,0.3,-2.0,-6.8,-0.4,0.2
COc1ccc(N2CCN(C(=O)Cc3csc(NC(=O)Nc4ccccc4OC)n3)CC2)cc1,13.5,5.3,11.9,0.5,-1.9
CC(C)[C@H](N)c1nnc(SCc2ccc(Cl)cc2)o1,-9.0,-7.8,1.3,-0.2,-0.4
CCC[C@H]1[C@@H](OC(=O)NCCc2c[nH]c3ccccc23)CC[C@@]23CCCN2C(=O)CCC[C@@H]13,·,0.6,1.1,·,·
O=C(NCc1ccc(F)c(F)c1)C1C2C=CC3(CN(Cc4ccccc4)C(=O)C13)O2 (centres undefined),·,-0.4,-4.7,0.2,·
CC(C)(C)S(=O)N1Cc2cc(C(=O)NCc3ccc4c(c3)OCO4)nc(-c3cccc(-c4cc5ccccc5o4)c3)c2[C@@H]1CCO (some centres undefined),-4.3,3.0,-2.2,0.2,·
COc1ccc(C(=O)N2CCC[C@H]2C(=O)N2CCC[C@@H]2C(=O)NCc2ccccc2)cc1F,·,-3.2,-0.7,0.0,·
N#CCC[C@@H]1CC[C@]2(CCCN(C(=O)C3CCCCC3)C2)O1,·,-3.7,-7.3,-0.1,·
CCC(C(=O)OCC(=O)Nc1cc(C)ccc1OC)c1ccccc1 (centres undefined),25.9,2.6,10.4,0.0,1.7
CCCCOc1ccc(OCCCC)c2c1NC1(N2)C(=O)N(C(C)=O)c2ccccc21,4.3,-3.6,0.8,0.4,13.1*
O=C(NCC1CCCO1)c1ccc2c(=O)n(Cc3ccc(Cl)cc3)c(=S)[nH]c2c1 (centres undefined),0.9,-5.8,3.2,-0.3,21.5*
Cc1cccc(NC(=O)c2sc3nc(C)nc(N4CCOCC4)c3c2C)c1,9.5,-0.4,6.7,1.1,·
CN(C)[C@H]1CCN(c2cccc3c2S(=O)(=O)N(C2CC2)CCCO3)C1,·,-1.8,-1.8,0.0,·
COc1ccc(CCNC(=S)NCCc2ccc(OC)c(OC)c2)cc1OC,-8.1,-1.6,2.3,0.2,27.1*
O=C(Oc1ccc(C(=S)N2CCCCC2)cc1)c1ccccc1F,3.6,-0.7,7.9,0.0,38.9*
CCOc1cc(C2C(C#N)=C(N)OC(C)=C2C(C)=O)c(Br)c(Br)c1OC(C)C (centres undefined),71.5*,·,·,·,-2.8
Cc1cc(NC(=O)CSc2nnc(-c3ccc(O)cc3)o2)no1,-4.7,-6.8,-3.7,-0.2,0.5
O=C1Nc2ccc(S(=O)(=O)N3CCCC3)c3cccc1c23,-6.4,-74.8,-215.2,5.4,-1.3
COc1cc(NS(=O)(=O)c2ccc(Nc3nc(-c4cccc([N+](=O)[O-])c4)cs3)cc2)nc(OC)n1,23.8,4.1,10.9,0.1,28.9*
COc1ccc(Cl)cc1Cn1c(C)c(C(=O)NCc2cccc(Cl)c2)sc1=O,32.9,10.3*,14.2,-0.2,·
